Assay [1] addresses Sphingosine kinase 1 (Homo sapiens) (UniProt Q9NYA1). The note with it: at 1 µM.
For assay [2], the target named is T1, Sphingosine kinase 2 (Homo sapiens) (UniProt Q9NRA0).
T1 sequence (whole entry): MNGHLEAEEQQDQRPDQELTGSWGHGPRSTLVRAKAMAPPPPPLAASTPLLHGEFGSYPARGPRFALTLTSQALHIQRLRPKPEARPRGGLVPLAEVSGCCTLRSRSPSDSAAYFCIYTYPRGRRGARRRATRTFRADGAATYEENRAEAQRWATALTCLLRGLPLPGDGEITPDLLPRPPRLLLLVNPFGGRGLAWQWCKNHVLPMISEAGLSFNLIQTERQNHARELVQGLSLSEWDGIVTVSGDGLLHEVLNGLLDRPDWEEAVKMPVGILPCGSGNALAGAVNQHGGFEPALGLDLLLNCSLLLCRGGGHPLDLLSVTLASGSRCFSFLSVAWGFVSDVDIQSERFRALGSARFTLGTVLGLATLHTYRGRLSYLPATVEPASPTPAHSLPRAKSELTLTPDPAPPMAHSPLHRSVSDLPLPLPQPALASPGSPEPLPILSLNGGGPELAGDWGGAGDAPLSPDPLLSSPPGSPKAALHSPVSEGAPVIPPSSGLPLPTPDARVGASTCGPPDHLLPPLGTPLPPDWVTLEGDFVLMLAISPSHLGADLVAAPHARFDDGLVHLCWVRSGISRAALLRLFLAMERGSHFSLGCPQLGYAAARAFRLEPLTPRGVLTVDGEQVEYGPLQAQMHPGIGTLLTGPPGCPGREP
The note with it: at 0.1 µM.

Assay [3] concerns the target T1, Sphingosine kinase 2 (Homo sapiens). As to conditions: at 1 µM.
Assay [4] has as its target Casein kinase II subunit alpha (Homo sapiens) (UniProt P68400). The note with it: at 0.1 µM.
The target is the same in assay [5]. As to conditions: at 1 µM.
The target of assay [6] is T2, Inhibitor of nuclear factor kappa-B kinase subunit alpha (Homo sapiens) (UniProt O15111).
T2 sequence (whole entry): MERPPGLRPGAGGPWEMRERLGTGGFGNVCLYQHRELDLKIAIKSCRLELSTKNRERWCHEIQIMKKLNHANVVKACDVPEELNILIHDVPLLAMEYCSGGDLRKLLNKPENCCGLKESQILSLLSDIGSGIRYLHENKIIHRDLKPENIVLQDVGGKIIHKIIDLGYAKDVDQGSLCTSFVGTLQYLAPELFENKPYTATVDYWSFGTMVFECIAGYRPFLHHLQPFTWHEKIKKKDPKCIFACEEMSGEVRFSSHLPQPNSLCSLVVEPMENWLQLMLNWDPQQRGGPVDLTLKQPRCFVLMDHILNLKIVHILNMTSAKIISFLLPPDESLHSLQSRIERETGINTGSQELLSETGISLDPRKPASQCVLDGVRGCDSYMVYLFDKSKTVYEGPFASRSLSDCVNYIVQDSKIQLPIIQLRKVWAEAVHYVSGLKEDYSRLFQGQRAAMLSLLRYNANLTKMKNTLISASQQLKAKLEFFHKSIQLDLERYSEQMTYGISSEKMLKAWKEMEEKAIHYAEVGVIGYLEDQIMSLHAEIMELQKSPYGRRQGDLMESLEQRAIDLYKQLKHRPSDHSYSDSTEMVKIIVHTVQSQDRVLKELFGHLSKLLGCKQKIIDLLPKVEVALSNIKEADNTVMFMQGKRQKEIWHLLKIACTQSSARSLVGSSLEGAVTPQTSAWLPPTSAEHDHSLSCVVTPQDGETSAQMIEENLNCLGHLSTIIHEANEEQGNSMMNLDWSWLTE
The note with it: at 0.1 µM.

The target of assay [7] is T2, Inhibitor of nuclear factor kappa-B kinase subunit alpha (Homo sapiens). As to conditions: at 1 µM.
Assay [8] concerns the target T3, Inhibitor of nuclear factor kappa-B kinase subunit beta (Homo sapiens) (UniProt O14920).
T3 sequence (whole entry): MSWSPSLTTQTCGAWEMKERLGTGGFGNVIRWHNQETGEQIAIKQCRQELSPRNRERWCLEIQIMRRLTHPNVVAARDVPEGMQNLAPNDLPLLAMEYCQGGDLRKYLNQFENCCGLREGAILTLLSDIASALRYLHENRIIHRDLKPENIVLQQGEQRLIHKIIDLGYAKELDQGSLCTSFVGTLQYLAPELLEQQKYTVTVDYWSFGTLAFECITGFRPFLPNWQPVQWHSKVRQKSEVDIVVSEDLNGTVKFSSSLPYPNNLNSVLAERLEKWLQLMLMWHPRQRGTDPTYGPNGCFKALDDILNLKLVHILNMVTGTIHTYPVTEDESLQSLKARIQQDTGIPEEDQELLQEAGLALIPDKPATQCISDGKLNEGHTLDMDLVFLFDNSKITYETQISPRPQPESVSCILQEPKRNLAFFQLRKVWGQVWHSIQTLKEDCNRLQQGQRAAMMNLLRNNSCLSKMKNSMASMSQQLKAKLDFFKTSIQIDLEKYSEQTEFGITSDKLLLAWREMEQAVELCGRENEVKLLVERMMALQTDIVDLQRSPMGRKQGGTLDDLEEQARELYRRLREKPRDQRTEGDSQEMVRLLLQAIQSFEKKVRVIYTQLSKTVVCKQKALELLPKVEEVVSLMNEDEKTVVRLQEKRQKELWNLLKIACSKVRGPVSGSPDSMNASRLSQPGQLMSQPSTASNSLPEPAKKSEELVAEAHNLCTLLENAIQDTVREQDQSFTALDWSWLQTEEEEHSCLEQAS
The note with it: at 0.1 µM.

Assay [9] concerns the target T3, Inhibitor of nuclear factor kappa-B kinase subunit beta (Homo sapiens). The note with it: at 1 µM.
The target of assay [10] is T4, Inhibitor of nuclear factor kappa-B kinase subunit epsilon (Homo sapiens) (UniProt Q14164).
T4 sequence (whole entry): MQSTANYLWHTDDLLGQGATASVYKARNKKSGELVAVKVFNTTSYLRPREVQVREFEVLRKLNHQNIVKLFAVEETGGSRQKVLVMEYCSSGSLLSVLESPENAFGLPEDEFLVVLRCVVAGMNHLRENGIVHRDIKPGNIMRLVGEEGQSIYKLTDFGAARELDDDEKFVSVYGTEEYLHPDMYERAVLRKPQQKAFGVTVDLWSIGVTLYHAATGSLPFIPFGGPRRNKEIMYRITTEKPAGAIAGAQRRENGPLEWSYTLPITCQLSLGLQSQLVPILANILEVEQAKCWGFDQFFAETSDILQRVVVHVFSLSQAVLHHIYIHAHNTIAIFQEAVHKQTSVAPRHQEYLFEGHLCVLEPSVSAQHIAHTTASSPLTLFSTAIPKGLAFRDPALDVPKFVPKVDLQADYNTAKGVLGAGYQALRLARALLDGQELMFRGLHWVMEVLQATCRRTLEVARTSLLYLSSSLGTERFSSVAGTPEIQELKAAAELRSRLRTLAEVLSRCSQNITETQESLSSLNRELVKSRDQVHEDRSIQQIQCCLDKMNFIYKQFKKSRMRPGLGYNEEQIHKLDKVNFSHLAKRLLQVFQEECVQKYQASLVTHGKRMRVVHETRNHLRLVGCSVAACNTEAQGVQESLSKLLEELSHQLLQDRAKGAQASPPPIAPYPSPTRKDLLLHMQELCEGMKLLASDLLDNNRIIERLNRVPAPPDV
The note with it: at 0.1 µM.

Assay [11] addresses T4, Inhibitor of nuclear factor kappa-B kinase subunit epsilon (Homo sapiens). The note with it: at 1 µM.
In assay [12] the target is T5, Serine/threonine-protein kinase Nek1 (Homo sapiens) (UniProt Q96PY6).
T5 sequence (whole entry): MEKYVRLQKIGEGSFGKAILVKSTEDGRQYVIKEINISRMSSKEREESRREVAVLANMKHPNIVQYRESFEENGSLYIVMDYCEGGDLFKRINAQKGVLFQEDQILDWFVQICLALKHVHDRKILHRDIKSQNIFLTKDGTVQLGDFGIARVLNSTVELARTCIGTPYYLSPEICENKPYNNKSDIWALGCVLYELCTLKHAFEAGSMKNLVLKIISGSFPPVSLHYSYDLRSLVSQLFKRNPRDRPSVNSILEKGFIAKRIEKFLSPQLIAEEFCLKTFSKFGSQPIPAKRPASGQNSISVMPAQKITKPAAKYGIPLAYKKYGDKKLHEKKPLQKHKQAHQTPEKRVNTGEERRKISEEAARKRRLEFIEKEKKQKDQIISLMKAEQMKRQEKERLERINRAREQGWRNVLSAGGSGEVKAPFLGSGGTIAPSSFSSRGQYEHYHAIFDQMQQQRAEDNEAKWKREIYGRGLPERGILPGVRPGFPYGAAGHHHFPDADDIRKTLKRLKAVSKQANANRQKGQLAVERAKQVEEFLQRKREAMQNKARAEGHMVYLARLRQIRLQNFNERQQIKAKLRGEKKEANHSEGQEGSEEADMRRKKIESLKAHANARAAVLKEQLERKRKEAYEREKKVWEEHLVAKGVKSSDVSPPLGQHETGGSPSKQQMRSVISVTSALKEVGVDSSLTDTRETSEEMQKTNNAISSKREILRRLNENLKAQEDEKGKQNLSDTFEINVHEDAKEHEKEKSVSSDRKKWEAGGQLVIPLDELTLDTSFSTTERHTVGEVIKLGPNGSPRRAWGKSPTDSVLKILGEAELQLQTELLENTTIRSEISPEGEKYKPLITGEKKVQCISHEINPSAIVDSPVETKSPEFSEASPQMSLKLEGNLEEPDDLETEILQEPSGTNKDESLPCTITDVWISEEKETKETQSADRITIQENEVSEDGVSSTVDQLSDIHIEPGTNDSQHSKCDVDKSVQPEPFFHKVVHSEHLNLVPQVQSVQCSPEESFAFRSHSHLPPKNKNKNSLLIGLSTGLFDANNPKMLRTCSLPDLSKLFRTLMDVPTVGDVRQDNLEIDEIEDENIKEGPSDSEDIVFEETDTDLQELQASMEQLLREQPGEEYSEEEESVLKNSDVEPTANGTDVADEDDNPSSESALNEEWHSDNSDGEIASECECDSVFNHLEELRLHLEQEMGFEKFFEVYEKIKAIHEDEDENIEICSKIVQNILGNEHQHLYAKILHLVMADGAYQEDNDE
As to conditions: at 0.1 µM.

Assay [13] deals with T5, Serine/threonine-protein kinase Nek1 (Homo sapiens). The note with it: at 1 µM.
In assay [14] the target is T6, Serine/threonine-protein kinase Nek2 (Homo sapiens) (UniProt P51955).
T6 sequence (whole entry): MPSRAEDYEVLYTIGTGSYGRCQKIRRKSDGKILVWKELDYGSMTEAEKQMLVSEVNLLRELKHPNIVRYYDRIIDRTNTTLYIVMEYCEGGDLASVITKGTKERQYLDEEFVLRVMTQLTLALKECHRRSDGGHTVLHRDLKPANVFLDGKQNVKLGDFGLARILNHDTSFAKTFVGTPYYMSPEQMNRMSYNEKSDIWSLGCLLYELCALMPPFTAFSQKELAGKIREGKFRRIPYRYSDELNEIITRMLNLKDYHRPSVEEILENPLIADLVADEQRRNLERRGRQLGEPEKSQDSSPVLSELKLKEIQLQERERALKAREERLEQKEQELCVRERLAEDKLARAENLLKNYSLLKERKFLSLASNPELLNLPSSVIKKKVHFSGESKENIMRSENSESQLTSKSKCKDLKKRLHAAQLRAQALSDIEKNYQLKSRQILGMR
As to conditions: at 0.1 µM.

The target in assay [15] is T6, Serine/threonine-protein kinase Nek2 (Homo sapiens). The note with it: at 1 µM.
Assay [16] concerns the target Serine/threonine-protein kinase Nek6 (Homo sapiens) (UniProt Q9HC98). As to conditions: at 0.1 µM.
The target is the same in assay [17]. The note with it: at 1 µM.
In assay [18] the target is Serine/threonine-protein kinase Nek7 (Homo sapiens) (UniProt Q8TDX7). The note with it: at 0.1 µM.
For assay [19] the target is unchanged. As to conditions: at 1 µM.
Assay [20] deals with T7, Serine/threonine-protein kinase Nek9 (Homo sapiens) (UniProt Q8TD19).
T7 sequence (whole entry): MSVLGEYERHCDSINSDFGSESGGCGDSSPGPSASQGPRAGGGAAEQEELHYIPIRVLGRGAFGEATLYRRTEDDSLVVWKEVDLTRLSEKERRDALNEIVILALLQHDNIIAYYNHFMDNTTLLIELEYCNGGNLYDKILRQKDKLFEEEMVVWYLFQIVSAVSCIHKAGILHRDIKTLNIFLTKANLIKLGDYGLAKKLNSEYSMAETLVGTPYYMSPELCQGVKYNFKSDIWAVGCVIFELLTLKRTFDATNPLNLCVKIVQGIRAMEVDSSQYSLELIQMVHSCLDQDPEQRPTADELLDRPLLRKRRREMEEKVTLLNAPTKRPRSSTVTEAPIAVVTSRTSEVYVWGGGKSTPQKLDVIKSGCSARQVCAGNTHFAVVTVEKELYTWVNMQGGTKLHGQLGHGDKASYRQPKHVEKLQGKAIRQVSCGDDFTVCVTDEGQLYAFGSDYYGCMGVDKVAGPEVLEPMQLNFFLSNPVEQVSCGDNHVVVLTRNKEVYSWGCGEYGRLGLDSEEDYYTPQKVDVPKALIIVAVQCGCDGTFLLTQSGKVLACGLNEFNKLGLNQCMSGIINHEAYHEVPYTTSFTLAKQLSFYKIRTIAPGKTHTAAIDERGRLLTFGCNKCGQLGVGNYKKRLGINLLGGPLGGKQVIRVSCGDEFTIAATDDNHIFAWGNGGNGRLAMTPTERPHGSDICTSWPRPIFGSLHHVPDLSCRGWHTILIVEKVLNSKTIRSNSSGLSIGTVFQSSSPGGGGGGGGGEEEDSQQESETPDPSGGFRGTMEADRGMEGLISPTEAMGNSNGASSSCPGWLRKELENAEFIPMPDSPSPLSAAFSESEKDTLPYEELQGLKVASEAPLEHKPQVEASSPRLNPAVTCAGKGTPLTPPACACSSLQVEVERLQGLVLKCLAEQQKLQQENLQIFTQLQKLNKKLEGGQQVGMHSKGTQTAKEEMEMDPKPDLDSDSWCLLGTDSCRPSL
The note with it: at 0.1 µM.

This passage reports inhibition results from ChEMBL document CHEMBL1961873, “Compounds: GSK PKIS; Assays: Nanosyn kinase panel” (2012).

Serine/threonine-protein kinase Nek6 (Homo sapiens), sequence (Q9HC98 whole entry): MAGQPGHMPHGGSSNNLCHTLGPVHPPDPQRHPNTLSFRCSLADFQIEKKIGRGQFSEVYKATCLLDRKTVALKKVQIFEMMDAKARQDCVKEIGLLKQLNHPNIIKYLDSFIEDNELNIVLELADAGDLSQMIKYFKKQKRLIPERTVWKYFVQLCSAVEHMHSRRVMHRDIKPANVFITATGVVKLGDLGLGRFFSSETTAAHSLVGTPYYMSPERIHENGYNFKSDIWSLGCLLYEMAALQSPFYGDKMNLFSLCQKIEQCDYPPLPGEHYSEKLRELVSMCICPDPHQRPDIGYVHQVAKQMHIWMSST
Serine/threonine-protein kinase Nek7 (Homo sapiens), sequence (Q8TDX7 whole entry, looked up): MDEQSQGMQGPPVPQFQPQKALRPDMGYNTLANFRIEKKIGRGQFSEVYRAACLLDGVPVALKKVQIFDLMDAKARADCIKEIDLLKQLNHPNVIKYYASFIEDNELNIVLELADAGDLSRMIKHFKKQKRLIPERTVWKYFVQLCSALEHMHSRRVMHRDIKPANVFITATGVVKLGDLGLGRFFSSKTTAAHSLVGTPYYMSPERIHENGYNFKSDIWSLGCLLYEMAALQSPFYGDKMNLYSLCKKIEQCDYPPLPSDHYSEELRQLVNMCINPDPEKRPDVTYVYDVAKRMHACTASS
Casein kinase II subunit alpha (Homo sapiens), sequence (P68400 whole entry, looked up): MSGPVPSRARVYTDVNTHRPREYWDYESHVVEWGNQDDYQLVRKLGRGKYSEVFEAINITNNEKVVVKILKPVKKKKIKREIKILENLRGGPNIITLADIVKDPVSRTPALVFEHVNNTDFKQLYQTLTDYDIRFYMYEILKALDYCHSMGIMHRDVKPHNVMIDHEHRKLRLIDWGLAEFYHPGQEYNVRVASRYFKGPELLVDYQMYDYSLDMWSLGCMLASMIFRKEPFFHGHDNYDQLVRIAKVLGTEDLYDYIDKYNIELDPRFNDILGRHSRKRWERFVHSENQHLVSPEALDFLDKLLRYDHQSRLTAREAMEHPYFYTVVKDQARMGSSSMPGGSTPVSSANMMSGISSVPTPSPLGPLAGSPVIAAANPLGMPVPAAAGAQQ
Sphingosine kinase 1 (Homo sapiens), sequence (Q9NYA1 whole entry): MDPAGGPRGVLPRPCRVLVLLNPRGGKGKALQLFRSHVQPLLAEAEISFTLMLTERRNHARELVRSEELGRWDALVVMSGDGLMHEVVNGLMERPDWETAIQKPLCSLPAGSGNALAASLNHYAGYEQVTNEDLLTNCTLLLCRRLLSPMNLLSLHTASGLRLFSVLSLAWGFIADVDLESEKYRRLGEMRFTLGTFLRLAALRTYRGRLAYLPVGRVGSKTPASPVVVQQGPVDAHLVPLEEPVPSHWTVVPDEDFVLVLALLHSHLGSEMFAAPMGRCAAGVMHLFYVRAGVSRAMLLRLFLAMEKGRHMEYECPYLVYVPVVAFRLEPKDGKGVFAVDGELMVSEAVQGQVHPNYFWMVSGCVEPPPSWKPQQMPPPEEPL

For the compound `COc1cc(Nc2ncc(-c3ccccc3)o2)cc(OC)c1OC`, the inhibition in assay [1] is 0.49%; in assay [2], 1.41%; in assay [3], -0.15%; in [4] it was 0.33%; in assay [5] it was 4.02%; in assay [6], 2.97%. The inhibition was 4.62% in [7]; 0.7% in assay [8]; 4.06% in assay [9]; 0.76% in [10]; 1.15% in assay [11]; -1.04% in assay [12]. Besides, the inhibition in assay [13] was 1.71%; in assay [14], -1.53%; in assay [15] it was -0.62%; in assay [16] it was -1.01%; in [17] it was -3.53%; in assay [18], -3.32%. Moreover, the figures for the inhibition in assay [19] and in assay [20] were 3.67% and 5.06%, respectively.
